Data on eight compounds can be found in PubChem BioAssay (EPA / NIEHS).

Results filed as inconclusive are left out. Activity calls are given as the source filed them. The calls were made as follows, unless noted: active = hit-call score of the fitted dose curve at least 0.9, where 1 is the maximum; inactive = score below 0.9.

A short description of assay [1]: ACEA_ER_80hr: ACEA Biosciences xCELLigence Real-Time Cell Analysis on Estrogen Receptor Agonism for Proliferation (AID 2282667; active = hit-call score of the fitted dose curve at least 0.9, where 1 is the maximum). The following applies: T47D proliferation, impedance (xCELLigence), 80 h. The procedure, abridged: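 Real-time electrical impedance tracked growth of the human breast line T47D, with the 80 h post-dosing value used. Dosing spanned eight 1:4 steps down from a 100 uM final top concentration, run in duplicate.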

Assay [2] is described as follows: ATG_CRE_CIS: Attagene CIS-FACTORIAL HepG2 Assay for human cAMP Responsive Element (CRE) binding protein 3 (AID 2282926). As to conditions: HepG2 CRE cis-reporter, Attagene multiplexed mRNA; actives raise or lower the signal. The procedure, abridged:
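Human liver HepG2, transient MRTU transfection, 24 h compound exposure. Total RNA → oligo(dT) RT → PCR → 6-FAM primer extension → HpaI cut → CE. Activity called both directions vs DMSO.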

Assay [3] deals with CCAAT/enhancer-binding protein beta (Homo sapiens) (UniProt P17676). The experiment in a line: ATG_C_EBP_CIS: Attagene CIS-FACTORIAL HepG2 Assay for human CCAAT/Enhancer Binding Protein (C/EBP) beta (AID 2282927). The following applies: HepG2 Attagene cis-factorial transcription factor reporter; actives raise or lower the signal. The procedure, abridged: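 HepG2 transiently transfected with multiplexed reporter units under cis-regulatory promoters reporting endogenous C/EBPb activity. After 24 h exposure, reporter mRNA assayed by RT-PCR, fluorescent labelling, HpaI digestion and capillary electrophoresis; bidirectional fitting versus DMSO.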

Assay [4] can be described thus: ATG_CMV_CIS: Attagene CIS-FACTORIAL HepG2 Assay for human CMV (Internal Marker) (AID 2282928).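 Also: endpoint acts as a background internal control marker rather than a target.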 As to conditions: HepG2 CMV promoter reporter, transcription factor profiling; actives raise or lower the signal. The procedure, abridged: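 Endogenous transcription factor activity read in HepG2 via transfected cis-promoter reporter units. After 24 h dosing, reporter mRNA measured by RT-PCR/capillary electrophoresis; gain or loss of signal fit relative to DMSO.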

Assay [5] is described as follows: ATG_DR4_LXR_CIS: Attagene CIS-FACTORIAL HepG2 Assay for human Liver X Receptor (LXR), DR4 submotif (AID 2282929). As to conditions: HepG2 Attagene DR4 cis-reporter, mRNA transcription; actives raise or lower the signal. The procedure, abridged: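 Fluorescence intensity of labelled reporter cDNA fragments, separated by capillary electrophoresis, gives the signal. HepG2 cells bearing cis-regulated reporter constructs were treated 24 h; activity fitted bidirectionally relative to DMSO negative control.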

Assay [6] deals with Aryl hydrocarbon receptor (Homo sapiens) (UniProt P35869). Put plainly: ATG_Ahr_CIS: Attagene CIS-FACTORIAL HepG2 Assay for human Aryl Hydrocarbon Receptor (Ahr) (AID 2282930). The following applies: HepG2 AhR cis-factorial reporter transcription; actives raise or lower the signal. The procedure, abridged:
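HepG2 cells transiently transfected with cis-element-driven multiplexed reporter units; endogenous AhR activity read as reporter mRNA 24 h after dosing, via RT-PCR, 6-FAM labelling, HpaI digestion and capillary electrophoresis. Bidirectional fit relative to DMSO.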

Assay [7] in a line: ATG_AP_1_CIS: Attagene CIS-FACTORIAL HepG2 Assay for human Activator Protein 1 (AP-1) (AID 2282931). As to conditions: HepG2 Attagene cis-factorial AP-1 reporter mRNA; actives raise or lower the signal. The procedure, abridged:
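Multiplexed HepG2 reporter assay, 24 h dosing. mRNA induction detected by RT-PCR plus capillary electrophoresis. Activity fitted in both directions against DMSO.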

A short description of assay [8]: ATG_AP_2_CIS: Attagene CIS-FACTORIAL HepG2 Assay for human Activator Protein 2 (AP-2) (AID 2282932). The following applies: HepG2 AP-2 cis-reporter, Attagene transcription factor profiling; actives raise or lower the signal. In short, it runs like this:
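HepG2 cells transiently transfected with cis-element reporter units and exposed for 24 h. Reporter mRNA measured by RT-PCR, FAM labelling, HpaI digestion and capillary electrophoresis. Changes in either direction fitted relative to DMSO.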

The nature of assay [9]: ATG_BRE_CIS: Attagene CIS-FACTORIAL HepG2 Assay for human Bone Morphogenetic Protein (BMP) Response Element (BRE) (AID 2282933). The following applies: HepG2 BMP response element reporter, Attagene transcription factor profiling; actives raise or lower the signal. The procedure, abridged: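 HepG2 cells transiently transfected with CIS reporter units (endogenous TF activity, BMP response element), dosed 24 h. Reporter mRNA quantified by RT-PCR, fluorescent labelling and capillary electrophoresis; bidirectional fit vs DMSO baseline.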

The target of assay [10] is Transcription factor E2F1 (Homo sapiens) (UniProt Q01094). The experiment in a line: ATG_E2F_CIS: Attagene CIS-FACTORIAL HepG2 Assay for human E2F Transcription Factor 1 (AID 2282935). The following applies: HepG2 Attagene cis-reporter, E2F reporter RNA transcripts; actives raise or lower the signal. In short, it runs like this: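 Endogenous E2F1 activity read through cis-promoter reporter units transfected into HepG2. After 24 h compound treatment, reporter mRNA measured by RT-PCR, HpaI digestion and capillary electrophoresis. Bidirectional fit versus DMSO.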

Assay [11] is described as follows: ATG_E_Box_CIS: Attagene CIS-FACTORIAL HepG2 Assay for human Enhancer Box (E-box) (AID 2282936). The following applies: HepG2 E-box cis-reporter transcription, actives raise or lower the signal. In short, it runs like this:
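HepG2 cells transiently transfected with multiplexed cis-element reporter units, dosed 24 h; reporter mRNA quantified by RT-PCR, 6-FAM labelling, HpaI digestion and capillary electrophoresis. E-box (USF1) signal fitted bidirectionally vs DMSO.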

Assay [12] can be described thus: ATG_M_61_CIS: Attagene CIS-FACTORIAL HepG2 Assay for M61 Transcription Factor (Internal Marker) (AID 2282937). As to conditions: HepG2 Attagene CIS-FACTORIAL M61 internal marker reporter; actives raise or lower the signal. In short, it runs like this: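 Endogenous transcription factor activity in HepG2 is read through transiently transfected cis-element reporter units. After 24 h dosing, RNA undergoes reverse transcription, PCR and primer extension with 6-FAM before capillary electrophoresis; DMSO-referenced bidirectional fit.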

Assay [13] in a line: ATG_EGR_CIS: Attagene CIS-FACTORIAL HepG2 Assay for human Early Growth Response 1 (EGR1) (AID 2282938). The following applies: HepG2 Attagene CIS-FACTORIAL EGR reporter mRNA; actives raise or lower the signal. In short, it runs like this: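 Activity is taken as induction or loss of reporter mRNA versus DMSO, fitted bidirectionally. Transcripts from cis-regulated reporter units in transiently transfected HepG2 were measured after 24 h by RT-PCR with capillary electrophoresis.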

Assay [14] in a line: ATG_ERE_CIS: Attagene CIS-FACTORIAL HepG2 Assay for Estrogen Response Element (ERE) (AID 2282940). The following applies: HepG2 ERE cis-reporter, Attagene RNA transcript; actives raise or lower the signal. In short, it runs like this:
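HepG2 cells transiently transfected with multiplexed cis-element reporter units, measuring endogenous transcription factor activity; ERE reporter mRNA quantified after 24 h exposure by RT-PCR, fluorescent labelling, HpaI digestion and capillary electrophoresis. Bidirectional change versus DMSO.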

The nature of assay [15]: ATG_Ets_CIS: Attagene CIS-FACTORIAL HepG2 Assay for human Erythroblast Transformation Specific (ETS) (AID 2282941). As to conditions: HepG2 ETS cis-reporter transcription, actives raise or lower the signal. In short, it runs like this:
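Steps: transfect HepG2 with multiple reporter units; treat compound 24 h; isolate RNA, DNase-treat, reverse-transcribe; PCR-amplify, label with 6-FAM, digest with HpaI; separate by capillary electrophoresis. Activity fitted both directions versus DMSO.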

Assay [16] addresses Hepatocyte nuclear factor 3-beta (Homo sapiens) (UniProt Q9Y261). Put plainly: ATG_FoxA2_CIS: Attagene CIS-FACTORIAL HepG2 Assay for human Forkhead box A2 (FOXA2) (AID 2282942). As to conditions: HepG2 cis-reporter transcription factor activity, 24 h; actives raise or lower the signal. The procedure, abridged: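 Reporter transcript induction is measured by fluorescence after capillary electrophoresis of RT-PCR products from HepG2 cells exposed 24 h. Cis-regulated reporter units report endogenous factor activity; curves fitted both directions against DMSO.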

Assay [17] in a line: ATG_FoxO_CIS: Attagene CIS-FACTORIAL HepG2 Assay for human Forkhead box O (FoxO) (AID 2282943). As to conditions: HepG2 Attagene cis-reporter, FoxO element, mRNA; actives raise or lower the signal. The procedure, abridged: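 HepG2 cells transiently transfected with cis-element-driven reporter units report endogenous FoxO activity. After 24 h chemical exposure, reporter mRNA quantified by RT-PCR, fluorescent labeling, HpaI digestion and capillary electrophoresis; bidirectional fit versus DMSO.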

Assay [18] is described as follows: ATG_GATA_CIS: Attagene CIS-FACTORIAL HepG2 Assay for human GATA Binding Protein (AID 2282944). The following applies: HepG2 GATA cis-element reporter, Attagene multiplex mRNA; actives raise or lower the signal. In short, it runs like this:
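HepG2 cells transiently transfected with multiplexed cis-element reporter units measure endogenous GATA activity; after 24 h compound exposure, reporter mRNA quantified by RT-PCR and capillary electrophoresis. Changes fitted in both directions vs DMSO.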

Assay [19] can be described thus: ATG_M_19_CIS: Attagene CIS-FACTORIAL HepG2 Assay for M19 Transcription Factor (Internal Marker) (AID 2282939). As to conditions: HepG2 Attagene CIS-FACTORIAL M19 internal marker reporter; actives raise or lower the signal. In short, it runs like this: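 HepG2 cells transiently transfected with cis-regulated multiplexed reporter units, dosed 24 h. Reporter mRNA quantified by RT-PCR and capillary electrophoresis; internal background marker fitted bidirectionally versus DMSO.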

Hepatocyte nuclear factor 3-beta (Homo sapiens), sequence (Q9Y261 whole entry, looked up): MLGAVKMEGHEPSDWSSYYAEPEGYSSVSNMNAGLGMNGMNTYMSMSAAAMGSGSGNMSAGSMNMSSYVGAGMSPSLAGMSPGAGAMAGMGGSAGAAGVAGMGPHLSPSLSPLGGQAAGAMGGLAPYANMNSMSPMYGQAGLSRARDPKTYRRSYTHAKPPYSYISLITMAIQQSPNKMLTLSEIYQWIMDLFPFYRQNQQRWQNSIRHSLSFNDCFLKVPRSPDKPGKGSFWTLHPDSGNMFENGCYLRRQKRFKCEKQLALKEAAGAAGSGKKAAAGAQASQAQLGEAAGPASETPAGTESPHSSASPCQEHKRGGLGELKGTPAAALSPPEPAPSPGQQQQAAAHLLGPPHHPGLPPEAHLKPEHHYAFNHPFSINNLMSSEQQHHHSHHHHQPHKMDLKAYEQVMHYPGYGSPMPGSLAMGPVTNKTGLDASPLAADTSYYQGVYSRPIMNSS
Transcription factor E2F1 (Homo sapiens), sequence (Q01094 whole entry, looked up): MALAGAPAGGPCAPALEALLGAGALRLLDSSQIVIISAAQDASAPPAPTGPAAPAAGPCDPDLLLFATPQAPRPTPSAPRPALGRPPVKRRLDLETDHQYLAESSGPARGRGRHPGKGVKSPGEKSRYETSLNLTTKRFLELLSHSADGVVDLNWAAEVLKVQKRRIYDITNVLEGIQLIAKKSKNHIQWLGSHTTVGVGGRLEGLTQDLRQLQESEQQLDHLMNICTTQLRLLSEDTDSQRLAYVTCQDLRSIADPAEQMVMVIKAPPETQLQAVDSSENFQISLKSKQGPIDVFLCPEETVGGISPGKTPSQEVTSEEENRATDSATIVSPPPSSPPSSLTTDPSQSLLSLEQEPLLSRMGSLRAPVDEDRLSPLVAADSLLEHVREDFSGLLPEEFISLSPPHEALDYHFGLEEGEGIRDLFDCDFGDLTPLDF
CCAAT/enhancer-binding protein beta (Homo sapiens), sequence (P17676 whole entry, looked up): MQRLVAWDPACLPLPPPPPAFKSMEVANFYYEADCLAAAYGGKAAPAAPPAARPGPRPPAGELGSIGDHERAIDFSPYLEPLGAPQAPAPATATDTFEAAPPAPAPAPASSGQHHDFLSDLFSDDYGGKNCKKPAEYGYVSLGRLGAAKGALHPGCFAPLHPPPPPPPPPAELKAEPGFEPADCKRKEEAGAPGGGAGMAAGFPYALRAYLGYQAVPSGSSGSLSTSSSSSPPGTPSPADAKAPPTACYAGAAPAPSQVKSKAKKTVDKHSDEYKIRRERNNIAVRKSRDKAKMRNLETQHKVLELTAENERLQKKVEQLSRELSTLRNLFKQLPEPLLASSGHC
Aryl hydrocarbon receptor (Homo sapiens), sequence (P35869 whole entry, looked up): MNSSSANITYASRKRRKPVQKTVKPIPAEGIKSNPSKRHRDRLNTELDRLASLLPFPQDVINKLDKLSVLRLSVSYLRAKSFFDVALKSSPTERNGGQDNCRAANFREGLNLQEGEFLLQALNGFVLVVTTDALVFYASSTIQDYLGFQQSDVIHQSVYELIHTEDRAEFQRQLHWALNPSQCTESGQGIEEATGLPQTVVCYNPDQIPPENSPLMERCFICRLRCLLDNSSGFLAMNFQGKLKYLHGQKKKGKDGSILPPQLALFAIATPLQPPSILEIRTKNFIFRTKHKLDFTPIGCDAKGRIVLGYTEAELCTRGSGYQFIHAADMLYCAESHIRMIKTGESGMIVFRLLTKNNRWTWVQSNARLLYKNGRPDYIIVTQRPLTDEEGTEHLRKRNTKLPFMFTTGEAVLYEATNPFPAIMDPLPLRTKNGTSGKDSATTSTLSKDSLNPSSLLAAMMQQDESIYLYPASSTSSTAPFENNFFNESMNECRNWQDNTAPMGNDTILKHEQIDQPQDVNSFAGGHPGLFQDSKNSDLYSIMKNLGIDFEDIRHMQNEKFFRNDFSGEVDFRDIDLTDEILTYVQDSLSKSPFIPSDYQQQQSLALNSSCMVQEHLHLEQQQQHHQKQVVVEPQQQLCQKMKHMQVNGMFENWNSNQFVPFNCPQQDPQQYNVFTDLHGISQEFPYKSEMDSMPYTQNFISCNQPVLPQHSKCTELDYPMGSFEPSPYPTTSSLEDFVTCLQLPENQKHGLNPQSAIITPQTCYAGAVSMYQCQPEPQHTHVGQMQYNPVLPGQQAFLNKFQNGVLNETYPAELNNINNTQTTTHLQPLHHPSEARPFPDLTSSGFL

Turning to `CC1CCCCC1`, the compound was called inactive in assay [1], in assay [2], in [3], in assay [4], in [5] and in assay [6]. Further, the result in assay [7], in assay [8], in assay [9], in assay [10], in assay [11] and in assay [12] was inactive. Besides, the call in assay [13], in assay [14], in assay [15], in [16], in assay [17] and in [18] was inactive.
Take `O=c1cccc[nH]1`: the outcome in assay [1], in assay [2], in assay [3], in assay [4], in assay [5] and in [6] was inactive. Moreover, the call in [7], in [8], in [9], in assay [10], in assay [11] and in [12] was inactive. Moreover, the compound was classed as inactive in assay [13], in assay [19], in assay [14], in assay [15], in assay [16] and in assay [17]. Further, in assay [18], the compound was classed as inactive.
Regarding `CCC/C=C/CO`, the call in assay [1], in assay [2], in assay [3], in [4], in assay [5] and in assay [6] was inactive. The compound was classed as inactive in assay [7], in assay [8], in assay [9], in assay [10], in assay [11] and in assay [12]. Further, the call in assay [13], in assay [14], in assay [15], in assay [16], in assay [17] and in assay [18] was inactive.
Turning to `C[Si](Cl)(Cl)CCC(F)(F)C(F)(F)C(F)(F)C(F)(F)C(F)(F)C(F)(F)F`, the call in assay [1], in assay [2], in assay [3], in assay [4], in assay [5] and in assay [6] was inactive. Further, the compound was classed as inactive in assay [7], in [8], in assay [9], in assay [10], in assay [11] and in [12]. The compound was classed as inactive in assay [13], in [19], in assay [14], in assay [15], in [16] and in assay [17]. For the same compound, the compound was called inactive in assay [18].
Turning to `CC1=CCC(=O)O1`, the result in assay [1], in assay [2], in assay [3], in assay [4], in assay [5] and in assay [6] was inactive. Besides, the result in [7], in [8], in assay [9], in [10], in [11] and in [12] was inactive. Moreover, the result in assay [13], in assay [14], in assay [15], in assay [16], in assay [17] and in assay [18] was inactive.
Consider `CCN(CC)c1ccc(C=O)c(O)c1`, for which the compound was classed as inactive in assay [1], in assay [2], in [3], in assay [4], in assay [6] and in [7]. Also, the call in assay [8], in [9], in assay [10], in assay [11], in assay [12] and in [13] was inactive. The compound was classed as inactive in assay [19], in [14], in assay [15], in assay [16], in assay [17] and in assay [18]. Also, the AC50 in [5] was 67.2 µM (active).
In the case of `C=C(C)C(=O)OCC(F)(F)C(F)(F)C(F)(F)C(F)F`, the result in assay [1], in assay [2], in [3], in assay [4], in [5] and in assay [6] was inactive. Besides, the outcome in assay [7], in assay [8], in [9], in [10], in assay [11] and in [12] was inactive. Besides, the compound was called inactive in assay [13], in assay [19], in [14], in assay [15], in assay [16] and in assay [17]. Moreover, the result in assay [18] was inactive.
For `O=S(=O)(OCC(F)(F)F)C(F)(F)C(F)(F)C(F)(F)C(F)(F)F`, the compound was classed as inactive in [1], in [2], in assay [3], in assay [6], in assay [8] and in assay [10]. In addition, the result in [11], in [12], in assay [13], in [19], in assay [14] and in assay [15] was inactive. The result in [16], in [17] and in [18] was inactive. In addition, the AC50 in assay [4] was 42.3 µM (active); in assay [5] it was 104 µM (active); in assay [7] it was 48.1 µM (active); in assay [9] it was 58.2 µM (active).

The term AC50 denotes the concentration at which the activity in the assay is half-maximal.
